Measured values as given in PubChem BioAssay (NCI).
Several values for one entry are separate records, joined by “and”; a condition that tells them apart may be missing. Identical values can stand only once. About 83,000 compounds went through this panel and 20% of them were active in at least one assay; those are over-represented in the sample as a whole.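 Note: values are percent growth. 100 is the growth of untreated cells, values between 100 and 0 indicate rising inhibition; between -100 and 0 indicates cell death.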 Activity calls are given as the source filed them. How the source made its calls: active means growth percent below 10; inactive means the rest.

Assays:
Test in all cases: NCI-60 one-dose screen, 48 h (100 = growth as untreated, 0 = no growth, -100 = all killed)
Conditions in all cases: 10 µM unless noted
[1] = test system: HCT-15 colon
[2] = test system: HT29 colon
[3] = test system: SNB-75 CNS
[4] = test system: SNB-19 CNS
[5] = test system: U251 CNS
[6] = test system: SK-MEL-5 melanoma
[7] = test system: UACC-62 melanoma
[8] = test system: LOX IMVI melanoma
[9] = test system: SK-MEL-28 melanoma
[10] = test system: PC-3 prostate

Measured: growth

COC12CC3(C)C(C4=CC(=O)OC4)CCC3(O)C3CCC4=CC(=O)CCC4(CO1)C32 (stereo not given)
inactive: [1] 101% | [2] 103% | [3] 90.6% | [4] 107% | [5] 103% | [6] 106% | [7] 99.6% | [8] 102% | [9] 122%

N#CCc1ccc(CC#N)cc1
inactive: [1] 96.5% | [2] 92.4% | [3] 101% | [4] 93.2% | [5] 93.6% | [6] 101% | [7] 92.3% | [8] 101% | [9] 101%

COc1cc2c(cc1OC)[C@@H]1C(=O)c3ccc4c(c3O[C@@H]1CO2)C[C@H](C(C)C)O4
inactive: [1] 79.1% | [2] 83.1% | [3] 90.1% | [5] 57.8% | [6] 17.9% | [7] 66.7% | [8] 53% | [9] 98.5%
active: [10] 9.13%

C[N+]1(C)CCCC1c1cccnc1 (stereo not given)
inactive: [1] 104% | [2] 102% | [3] 98% | [4] 105% | [5] 94% | [6] 95.4% | [7] 102% | [8] 100% | [9] 114%

c1ccc2c(c1)O[As](O[As]1Oc3ccccc3O1)O2
inactive: [1] 29.9% | [2] 24.8% | [4] 82.9% | [6] 20.7% | [7] 43.8% | [8] 30.9% | [9] 44.4%
active: [3] 1.6% | [5] 1.07%

COc1cc(/C=C\[N+](=O)[O-])ccc1OCc1ccccc1
inactive: [3] 79.2% | [4] 36.5% | [6] 65.2% | [7] 30.5% | [9] 18.5%
active: [1] -11.7% | [2] 4.62% | [5] 5.01% | [8] -83.3%

CCN(CC)CCn1c(=O)n(C)c2ccccc21
inactive: [1] 114% | [2] 112% | [3] 97% | [4] 113% | [5] 96.3% | [7] 109% | [8] 98.4% | [9] 114%

CC(=O)Nc1nc2c(s1)C1=CC[C@H]3[C@@H]4CC[C@H](OC(C)=O)[C@@]4(C)CC[C@@H]3[C@@]1(C)CC2
active: [3] 0.377%
inactive: [1] 40.3% | [2] 26.6% | [4] 62% | [5] 43.9% | [6] 36.9% | [7] 49.5% | [8] 63.5% | [9] 54.7%

COCC1OC2OC3C(COC)OC(OC4C(COC)OC(OC5C(COC)OC(OC6C(COC)OC(OC7C(COC)OC(OC8C(COC)OC(OC1C(O)C2O)C(O)C8O)C(O)C7O)C(O)C6O)C(O)C5O)C(O)C4O)C(O)C3O (stereo not given) (tested in a mixture with another compound)
inactive: [1] 103% | [2] 109% | [3] 86.1% | [4] 110% | [5] 105% | [6] 103% | [7] 107% | [8] 102% | [9] 112%

COc1ccc(CN)cc1OC
inactive: [1] 103% and 100% | [2] 107% | [3] 113% and 93.3% | [4] 104% and 103% | [5] 112% and 97.6% | [6] 115% | [7] 111% and 100% | [8] 98.2% and 94.2% | [9] 110% and 116%

O=C(O)C(O)c1ccc(Cl)cc1 (stereo not given)
inactive: [1] 102% | [2] 116% and 104% | [3] 100% and 112% | [4] 106% and 108% | [5] 106% and 100% | [6] 81.4% and 106% | [7] 103% and 106% | [8] 101% and 106% | [9] 106% and 109%

O=P(O)(Nc1ccccc1)Nc1ccccc1
inactive: [1] 119% | [2] 94.3% | [3] 81.9% | [4] 95.3% | [5] 99.3% | [6] 94.4% | [7] 91.8% | [8] 92.7% | [9] 148%

O=NN(c1ccccc1)c1ccccc1
inactive: [1] 103% | [2] 119% | [3] 101% | [4] 106% | [5] 99.2% | [6] 98.6% | [7] 95.4% | [8] 100% | [9] 114%

CC[C@H](C)[C@H](NC(=O)CN(C)C)C(=O)N(C)[C@H](C[C@@H](OC(C)=O)c1nc(C(=O)NC23CC(C(=O)OC)(C2)C3)cs1)C(C)C
inactive: [1] 21.6% | [3] 45.1% | [4] 41.5% | [5] 13.5% | [6] 12.6% | [7] 24.4% | [8] 19.7% | [9] 66.4%
active: [2] -1.6%

C[C@]12CCc3sc(Nc4ccc(O)cc4)nc3C1=CC[C@@H]1[C@@H]2CC[C@]2(C)C(=O)CC[C@@H]12
inactive: [2] 10.3% | [3] 41.7% | [4] 64.6% | [5] 19.5% | [6] 62% | [7] 55.8% | [9] 77.9%
active: [1] -68% | [8] -8.01%

CC1=C(C)C(=O)O[C@@H]([C@](C)(O)[C@]2(O)CC[C@@]3(O)[C@@H]4C[C@H]5O[C@]56CC=CC(=O)[C@]6(C)[C@H]4CC[C@]23C)C1
inactive: [4] 30.8% | [10] 11.2%
active: [1] -1.03% | [2] 1.74% | [3] -11.3% | [6] -15.6% | [7] -5.31% | [8] -54.7% | [9] 1.96%

CN1CCC2(CC1)C(C#N)C(=O)NC(=O)C2C#N (stereo not given)
inactive: [1] 98.4% | [2] 118% | [3] 76.4% | [4] 99% | [10] 101% | [6] 102% | [7] 101% | [8] 100% | [9] 95.1%

O=c1[nH]c(=O)[nH]c(=O)[nH]1
inactive: [1] 160% | [2] 115% | [3] 103% | [4] 98.1% | [5] 132% | [6] 107% | [7] 113% | [8] 129% | [9] 135%

Oc1ccccc1C=NCCN=Cc1ccccc1O.[Fe]
inactive: [1] 101% | [2] 72.4% | [3] 77.2% | [5] 26.4% | [10] 79.2% | [6] 66.5% | [7] 58.4% | [9] 117%
active: [8] -80.2%

NC(=O)Oc1cc(OC(N)=O)cc(N(CCCl)CCCl)c1
inactive: [1] 68.9% | [2] 64.1% | [3] 49.2% | [4] 74.6% | [10] 71.7% | [6] 73.3% | [7] 46.2% | [8] 42.6% | [9] 82.5%

C[C@]12CC[C@@H](OC(=O)N(CCCl)N=O)C[C@@H]1CC[C@@H]1[C@@H]2CC[C@]2(C)C(=O)CC[C@@H]12
inactive: [1] 72.8% | [2] 57.9% | [3] 63.4% | [5] 34.5% | [10] 45.6% | [6] 56.8% | [7] 30.4% | [8] 46.4% | [9] 99.4%

O=[N+]([O-])c1cc(Cl)c(Cl)cc1Cl
inactive: [1] 104% and 108% | [2] 124% and 111% | [3] 93.8% and 121% | [4] 101% and 131% | [5] 93.4% and 102% | [6] 123% and 105% | [7] 91.4% and 115% | [8] 96.5% and 98.4% | [9] 115% and 124%

CN1CCN(c2ccc(Cl)cc2)CC1
inactive: [1] 20.1% | [2] 26.4% | [3] 111% | [4] 93.9% | [5] 70.1% | [6] 101% | [7] 86.4% | [8] 70.5% | [9] 99.1%

CN1CCc2cc3c(cc2C1O)OCO3 (stereo not given)
inactive: [1] 98.9% and 94% | [2] 96.1% and 108% | [3] 81.1% and 104% | [5] 90.6% and 103% | [10] 77% and 89.3% | [7] 34.2% and 94.5% | [8] 71.4% and 102% | [9] 94.7% and 115%
-13.9% (active) and 105% (inactive): [6]

COc1cc2c(c(OC)c1OC)-c1ccc(O)cc1[C@@H](NC(C)=O)CC2
active: [1] 4.26% and 6.32% | [2] 5.06% | [6] -24.2% and -61.7%
inactive: [3] 12.7% and 14.9% | [4] 27.8% and 26.4% | [5] 22.5% and 18.3% | [7] 45.6% and 24.4% | [8] 12.1% and 20.2% | [9] 52.3% and 40%

O=[N+]([O-])c1ccc(CI)cc1
active: [1] 8.86%
inactive: [2] 47.8% | [3] 96.4% | [4] 106% | [10] 95.6% | [7] 79.6% | [9] 104%

C[C@]12CC[C@H](O)C[C@@H]1CC[C@@H]1[C@@H]2CC[C@]2(C)OC(=O)CC[C@@H]12
inactive: [1] 95.2% | [2] 79.6% | [3] 85.8% | [4] 96.6% | [5] 86.9% | [6] 101% | [7] 93.5% | [8] 97.9% | [9] 105%
